About 83,000 compounds went through this panel and 20% of them were active in at least one assay; those are over-represented in the sample as a whole.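 Activity criterion: percent growth below 10, measured after cells in 96-well plates were exposed to a single compound concentration for 48 hours.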 Unmarked numbers belong to inactive results. The source made the active and inactive calls.

Drawing on PubChem BioAssay (NCI), this text covers growth for 14 compounds.

Assay in all cases: NCI-60 one-dose screen, 48 h (100 = growth as untreated, 0 = no growth, -100 = all killed)
Common to all, as to conditions: 10 µM unless noted

Test [1] has as its system SNB-75 CNS.
Test [2] deals with SNB-19 CNS.
Test [3] relates to U251 CNS.
For test [4], the system named is SK-MEL-5 melanoma.
Test [5] relates to UACC-62 melanoma.
For test [6], the system named is LOX IMVI melanoma.
For test [7], the system named is SK-MEL-28 melanoma.
Test [8] concerns PC-3 prostate.
Test [9] relates to SK-MEL-2 melanoma.

Regarding `Clc1ccc([C@@H]2C[C@@H]3Cc4cc(Br)c5ccccc5c4N2O3)c(Cl)c1`, the growth in test [1] was 56.2%; in test [2], 83.8%; in [3], 60.6%; in test [4], 93.8%; in [5], 62.8%; in test [6], 72.1%. Besides, the growth in test [7] was 69.9%.
For the compound `COc1cc(C2CC(=O)Nc3c2cc(Br)c2ccccc32)cc(Br)c1OC` (stereo unspecified), the growth in [1] was -42.7% (active); in [2], 60.7%; in test [3] it was 17.2%; in [8], 39%; in test [6], 28.3%; in [7], 73%. Moreover, in [9], the growth is 58.7%.
`O=C(Nc1ccccc1Cl)c1cnc2ccc(C3CCNCC3)cn12`: the growth is -6.82% (active) in [1]; 84.6% in [2]; 88.4% in test [3]; 72.1% in [8]; 90.6% in test [4]; 102% in test [7]. The growth in [9] is 92.4%.
On to `COC(=O)[C@]12CC[C@@H](C)[C@H](C)[C@@H]1C1=CC[C@@H]3[C@@]4(C)C=C(O)C(=O)[C@@]5(C)COC(=C54)C[C@@]3(C)[C@]1(C)CC2`, for which the growth is 12.7% in test [1]; -26.5% (active) in test [2]; -74.9% (active) in test [3]; -71.2% (active) in [8]; -98.1% (active) in test [4]; -98.8% (active) in [6]. The growth in [7] is -56.9% (active); in [9] it was -62.8% (active).
With `Cc1ccc2c(c1)O/C(=C\c1ccc([N+](=O)[O-])o1)C2=O`, the growth is 84.3% in [1]; 93.4% in test [2]; 68.3% in test [3]; -61.2% (active) in [8]; 76.9% in [4]; 51.5% in [5]. In addition, the growth was 4.66% (active) in test [6], 83.3% in [7] and 79.2% in [9].
Take `O=C1/C(=C/c2ccc([N+](=O)[O-])s2)Oc2ccc(Br)cc21`: the growth in [1] is -16.1% (active); in test [2], -15.3% (active); in test [3] it was -87.9% (active); in test [8] it was -62.3% (active); in test [4], -89.1% (active); in test [5], -83.4% (active). Also, the growth was -75.6% (active) in test [6], -66.4% (active) in [7] and -62.2% (active) in test [9].
Regarding `O[C@@H]1Cc2ccc3ccccc3c2N[C@H](c2ccoc2)C1`, the growth in test [1] was 95.5%; in test [2], 102%; in test [3] it was 100%; in [4], 92.8%; in [5] it was 101%; in test [6] it was 92.7%. Also, the growth in test [7] is 125%.
Consider `COC(=O)CC1=C(C)/C(=C/c2[nH]c(-c3ccc[nH]3)cc2OC)N=C1C`, for which the growth in test [1] is -38.6% (active); in test [2] it was 32.3%; in [3], 5.15% (active); in test [4], -92.8% (active); in [5], -46.5% (active); in [6], -57.6% (active). Further, in test [7], the growth is -3.01% (active).
With `O=C1CC(=O)N(c2ccccc2)O1`, the growth in test [1] is 85%; in test [2], 110%; in test [3] it was 104%; in test [4], 97.6%; in [5] it was 93.9%; in test [6], 89.5%. Moreover, the growth in [7] was 107%.
In the case of `N=C(N)/N=C(\CCc1nc2ccccc2[nH]1)c1nc2ccccc2[nH]1`, the growth in test [1] was 82.5%; in test [2] it was 93.6%; in [3], 103%; in test [4], 98%; in [5] it was 82.2%; in test [6] it was 85.4%. Moreover, the growth in [7] is 100%.
With `CCCc1nn(C)c2c(=O)[nH]c(-c3cc(S(=O)(=O)N4CCN(C)CC4)ccc3OCC)nc12`, the growth in test [1] was 104%; in test [2], 103%; in [3], 94.5%; in test [8] it was 91.1%; in test [5], 99.9%; in [6], 93.9%. The growth was 116% in test [7] and 96.6% in test [9].
For the compound `O=C(Nc1nc(-c2ccc(Cl)cc2)cs1)c1cc(O)c(O)c(O)c1`, the growth in test [1] is 36.7%; in test [2], 25.9%; in test [3], 23.5%; in test [8], 46.9%; in test [4], 24.6%; in test [6] it was 1.72% (active). The growth in test [7] is 42.9%.
Regarding `COc1ccc(/C=N\Nc2ccc([N+](=O)[O-])cn2)cc1OC`, the growth in [1] is -0.426% (active); in test [2] it was 39.7%; in test [3], -18.5% (active); in test [4] it was 85.5%; in test [5], 81.7%; in test [6], 68.7%. Besides, in test [7], the growth is 79.5%.
Turning to `Clc1ncn[nH]1`, the growth in [1] is 83.6%; in test [2] it was 102%; in test [3], 98.2%; in test [8], 101%; in test [4], 111%; in test [5], 99.7%. Moreover, the growth in test [6] was 102%; in test [7], 103%; in [9], 99.4%.
